Results published in PubChem BioAssay (NCATS).
Results filed as inconclusive are left out. Entries that show only a call come without a potency. Active and inactive are the calls of the source. Unless noted, calls follow the shape of the dose curve; as a rule, active = well fitted curve in the direction sought with a large enough effect; inconclusive = small, poorly fitted or top-dose-only effect, or another doubt; inactive = no such curve, though single readings can be large; an effect the other way counts as inactive or inconclusive.

What was measured:
[1] = target: Mitogen-activated protein kinase 10 (Mus musculus) (UniProt Q61831); experiment: JNK3 AlphaScreen Assay (AID 530; active = well fitted curve in either direction with a large enough effect, not every such curve was filed as active;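 also: kinase came from lysate of stimulated human HepG2 cells; signal reports phosphorylation of biotinylated GST-cJun 1-79 at Ser73 with 10 µM ATP; series mostly up to about 57 µM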)
How it was run: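 Kinase buffer: 20 mM Tris-HCl pH 7.6, 10 mM MgCl2, 1 mM DTT, 0.1 mM Na3VO4, 0.01% Tween-20; ATP 10 uM. Substrate biotin-GST-cJun(1-79), enzyme from activated HepG2 lysates. Detection by Ser73 phospho-antibody AlphaScreen.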

[2] = target: Cytochrome P450 3A4 (Homo sapiens) (UniProt P08684); experiment: qHTS Assay for Inhibitors and Substrates of Cytochrome P450 3A4 (AID 884); also: potency is read from the fitted curve at half-maximal effect; nearly all actives have a fitted effect of over 50% in size
How it was run: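 Luminescent readout of luciferin produced by CYP3A4 (20 nM) dealkylation of Luciferin-PPXE, 25 uM (its KM). NADPH-driven reaction ran 60 min at RT after 10 min compound preincubation; data scaled to 57 uM ketoconazole as 100% inhibition.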

[3] = target: Cytochrome P450 3A4 (Homo sapiens) (UniProt P08684); experiment: qHTS Assay for Activators of Cytochrome P450 3A4 (AID 885); also: nearly all actives have a fitted effect of over 65% in size
How it was run: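 Activators are scored by enhanced luminescence from CYP3A4 conversion of luciferin-PPXE (25uM, equal to KM) to luciferin, after 60 min at RT with an NADPH-regenerating system.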

Sequence of Cytochrome P450 3A4 (Homo sapiens) (P08684 whole entry, looked up): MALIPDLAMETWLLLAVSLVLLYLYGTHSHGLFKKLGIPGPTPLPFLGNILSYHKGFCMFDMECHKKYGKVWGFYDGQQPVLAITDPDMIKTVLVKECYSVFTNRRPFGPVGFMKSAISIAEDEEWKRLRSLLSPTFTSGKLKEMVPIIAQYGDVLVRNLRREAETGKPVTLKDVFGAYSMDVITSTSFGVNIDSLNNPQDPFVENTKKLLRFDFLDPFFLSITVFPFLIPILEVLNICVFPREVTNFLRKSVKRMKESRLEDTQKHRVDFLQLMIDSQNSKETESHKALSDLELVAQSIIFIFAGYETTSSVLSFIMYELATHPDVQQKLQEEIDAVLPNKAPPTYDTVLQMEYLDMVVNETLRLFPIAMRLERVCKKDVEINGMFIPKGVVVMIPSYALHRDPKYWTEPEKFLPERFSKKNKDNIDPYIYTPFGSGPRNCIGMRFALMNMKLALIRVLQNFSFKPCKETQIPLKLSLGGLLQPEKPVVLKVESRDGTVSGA

Row | Structure (SMILES) | outcome [1] | Potency [2] | Potency [3]
1 | COC(=O)[C@@H]1C[C@@]1(C)[C@@H](NC(=O)OCc1ccccc1)c1ccccc1 | inactive | 25.1 µM (active) | inactive
2 | COC(=O)c1ccc(C(/C=C/[C@@H](C)C(=O)NCCN2CCCC2)NC(=O)OCc2ccccc2)cc1 (some centres not stated) | inactive | 10 µM (active) | inactive
3 | C[C@@H]1C=C[C@](Cc2ccccc2)(C(=O)NCC2CC2)N1C(=O)c1ccccc1 | inactive | 12.6 µM (active) | inactive
4 | COC(=O)c1ccc(C(NC(=O)OCc2ccccc2)/C(F)=C/[C@@H](C)C(=O)N[C@@H](CO)Cc2ccccc2)cc1 (some centres not stated) | inactive | 7.94 µM (active) | inactive
5 | COC(=O)[C@H](Cc1ccccc1)NC(=O)[C@H]1C[C@@H]1[C@H](NC(=O)OCc1ccccc1)c1ccccc1 | inactive | 7.94 µM (active) | inactive
6 | CNC(=O)[C@]1(C)C[C@H]1[C@H](NC(=O)[C@]1(C)C[C@H]1[C@H](NC(=O)OCc1ccccc1)c1ccccc1)c1ccccc1 | inactive | 15.8 µM (active) | inactive
7 | COC(=O)N1[C@H](C)C=C[C@]1(Cc1ccccc1)C(=O)NCCCNc1ncc(C(F)(F)F)cc1Cl | inactive | 6.31 µM (active) | inactive
8 | CCCCNC(=O)C(c1ccc(-c2ccccc2)cc1)N(CCN1CCOCC1)C(=O)CCCCCN1C(=O)NC(c2ccc([N+](=O)[O-])cc2)C(C(=O)OCc2ccccc2)=C1C (configuration not stated) | inactive | 2.51 µM (active) | inactive
9 | CC(=O)N1CC=CC1(C)C(=O)NCc1cc(F)cc(C(F)(F)F)c1 (configuration not stated) | inactive | 15.8 µM (active) | inactive
